Sampled rows, rich in hits. Any-hit rate of the full collection: about 5.9%.
KB-3-1 tox – qHTS assay for MDR1-selective chemotherapeutics: Primary screen using the parental adenocarcinoma cell KB-3-1; KB-3-1 viability, CellTiter-Glo ATP luminescence, 72 h; AID 1347075, 2019; Potency, µM (titrated, usually from 46.1 µM), hits mostly cytotoxic; 400,000 tested, 1.4% active; note: % is set by controls: 0 for no effect and ±100 for the full control effect; nearly all actives have a fitted effect of over 60% in size
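Here the drug-naive KB-3-1 line serves as comparator for MDR sub-line selectivity; cells received compound titrations, 72 h at 37 °C, then CellTiter-Glo readout.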
HepG2 viability – qHTS for Inhibitors of TGF-b: Cytotox Counterscreen; Potency, µM (highest dose often 46.1 µM), for inactives: at the top dose activity change, negative = cytotoxicity, hits mostly cytotoxic; HepG2 CAGA-GFP viability, ATP luminescence, 18 h; 410,000 tested, 0.76% active
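CellTiter-Glo luminescence gave cytotoxicity after 18 hours at 37 degrees C. The cells were HepG2 CAGA-GFP in 1% FBS DMEM, stimulated with 500 pg/mL TGF-beta after compound addition. %Activity was normalised to no-cell wells (complete cell-killing) and DMSO (no toxicity), and curves were fitted and classified.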
S2 tox – Viability Counterscreen for Primary qHTS for Inhibitors of ATXN expression | 400,000 tested, 0.49% active | S2 cells (HEK-293 line with an ATXN2-luciferase reporter) viability, CellTiter-Fluor protease fluorescence, 24 h | Potency, µM (top dose mostly 56.7 µM), actives largely listed as cytotoxic; note: nearly all actives have a fitted effect of over 40% in size
KB-V1 cytotox – qHTS assay for MDR1-selective chemotherapeutics: Primary screen using the drug-selected MDR subline cells KB-V1. KB-V1 MDR cells viability, CellTiter-Glo, 72 h. Potency, µM (doses to about 46.1 µM), hits mostly cytotoxic. AID 1347076, 2019. 400,000 tested, 3.4% active; note: % is set by controls: 0 for no effect and ±100 for the full control effect; nearly all actives have a fitted effect of over 60% in size
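Following 72 h at 37 degrees C with compound, KB-V1 cell viability was read by CellTiter-Glo luminescence, medium being phenol-red-free DMEM plus 10% FBS; concentration-response parameters came from normalized, curve-fitted qHTS data.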
ATXN2 expr inh – Primary qHTS for Inhibitors of ATXN expression. HEK-293 ATXN2-luciferase reporter, luminescence, 24 h. Potency, µM (titrated, usually from 57 µM), for inactives: top-dose activity change, negative = inhibition, usual class: inhibitors. 360,000 tested, 0.72% active. AID 1745845, 2022; note: % is set by controls: 0 for no effect and ±100 for the full control effect; nearly all actives have a fitted effect of over 55% in size
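qHTS (up to 57 uM final) was run with 24 h compound exposure of reporter cells at 37 °C. Each well was multiplexed: SteadyGlo luminescence measured ATXN2-luciferase expression after a fluorogenic Gly-Phe-AFC viability readout (25 uM final).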
TGFb inhibitor – qHTS for Inhibitors of TGF-b | HepG2 CAGA-GFP TGF-b/SMAD3 reporter, GFP fluorescence, 18 h; TGF-beta stimulated, 500 pg/mL final | Potency, µM (titrated, usually from 46.1 µM), inactives show at the highest dose activity, negative = inhibition, usual class: inhibitors | 410,000 tested, 1.2% active; note: % is set by controls: 0 for no effect and ±100 for the full control effect; nearly all actives have a fitted effect of over 65% in size
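Cell-based qHTS in HEPG2 carrying a CAGA-GFP Smad reporter; compounds added before 500 pg/mL final TGF-beta, 18 h incubation at 37 degrees C, GFP fluorescence quantified per cell by imaging cytometry.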
* marks the source's active call; other numbers are inactive results; i = inactive; ? = inconclusive; · = not tested or not shown. Calls come from the whole dose curve; as a rule, active = well fitted curve in the direction sought with a large enough effect; inconclusive = small, poorly fitted or top-dose-only effect, or another doubt; inactive = no such curve, though single readings can be large; an effect the other way counts as inactive or inconclusive. Potency is the fitted concentration of half-maximal effect.

SMILES	KB-3-1 tox	HepG2 viability	S2 tox	KB-V1 cytotox	ATXN2 expr inh	TGFb inhibitor
COc1ccc(N(Cc2cccs2)C(=O)COc2ccc([N+](=O)[O-])cc2)cc1	i	-14%	·	?	·	-12%
COc1ccc(NCc2cccn2-c2nnc(N3CCCCCC3)s2)cc1	i	-37%	i	i	8%	-8%
CCCSCCCNC(=O)c1ccc2c(c1)sc1nc(-c3ccc(OCC)cc3)cn12	i	2%	?	i	7%	-3%
O=C(c1cc2sccc2n1Cc1ccccc1)N1CCCc2ccccc21	i	1%	i	i	10%	?
Cc1nc2nncn2c(NCc2ccc(F)cc2)c1C	?	-5%	i	i	-19%	?
Cc1ccc(NC(=S)NCCSc2ccc(Cl)cc2)cc1	i	-12%	i	i	-21%	?
O=C(NCCc1ccncc1)Nc1cccc(Cl)c1	i	8%	i	i	0%	0%
O=C1C(Cl)=C(N2CCCCC2)C(=O)C(Cl)=C1c1cnc(N2CCCCC2)s1	18µM*	-32%	?	i	?	-9%
Cc1[nH]c2ccccc2c1C(c1ccccn1)N1CCC(C)CC1 (stereo not given)	18µM*	-5%	i	?	25%	-15%
Cc1cc(C)cc(NC(=O)CNC(c2ccccc2)c2ccccc2)c1	i	1%	i	i	-34%	-29%
COc1ccc(C2C(=O)N(C3CCCCCC3)CC(=O)N2CCc2ccccc2)cc1 (stereo not given)	·	-4%	·	·	·	?
S=C(Nc1ccc(Oc2ccc(NC(=S)NC3CCCCC3)cc2)cc1)NC1CCCCC1	?	1%	i	16µM*	4%	-2%
COc1ccc(Nc2ncnc3c2cnn3Cc2ccccc2)cc1OC	i	-8%	i	18µM*	?	-10%
CCc1nnc(NC(=O)CSc2ccc(-c3nc4ccc(C)cc4[nH]3)cn2)s1	i	-41%	?	7.3µM*	15%	-24%
O=C(N/N=C1\CCc2ccccc21)c1ccccc1O	i	-71%	i	21µM*	?	-18%
COc1ccc(C(=O)Nc2cc(-c3nc4ncccc4o3)ccc2C)cc1Br	i	-5%	?	i	1%	0%
Cc1ccc(C)c(Sc2ccc(NC(=O)CCl)cc2)c1	21µM*	-119%	?	?	?	?
COc1ccc(-n2cnnc2SCC(=O)Nc2cc(S(=O)(=O)N3CCCCC3)ccc2C)cc1	i	-2%	i	?	-1%	?
CCc1ccc2occ(CC(=O)Nc3c(C(=O)Nc4ccc(Cl)cc4)oc4ccccc34)c2c1	i	-26%	?	i	5%	18%
O=C(Nc1ccc([N+](=O)[O-])cc1)C(c1ccccc1)c1ccccc1	i	-46%	i	?	·	?
CCCCN(C)CCNC(=O)c1c(C)oc2ncnc(N3CCOCC3)c12	·	9%	·	·	·	10%
O=C(COC(=O)c1ccccc1)Nc1cccc(S(=O)(=O)NC2=NCCCCC2)c1	i	-2%	i	i	5%	-9%
Cc1nc(-[n+]2nc(-c3ccncc3)nn2-c2ccccc2)sc1C	?	-68%	14µM*	?	?	-14%
CCC(c1nnnn1CS(=O)(=O)c1ccc(C)cc1)N1CCN(c2nc3ccccc3s2)CC1 (stereo not given)	i	-5%	i	4.1µM*	-7%	-27%
COc1ccc(CCN2C(=O)C=CC2=O)cc1OC	i	-93%	?	?	?	?
O=C(NCCc1ccccc1)C(c1cccs1)N(C(=O)CCl)c1ccc(Cl)cc1 (stereo not given)	?	10µM*	5µM*	?	4.5µM*	11µM*

Assay outcomes deposited in PubChem BioAssay by National Center for Advancing Translational Sciences (NCATS).
